Hits are enriched below; roughly 3% of the tested compounds scored in any of these assays.
TRPM1 prom inh = inhibitors of MITF-dependent TRPM1 promoter reporter, primary screen, cell-based, SK-MEL-5, single point, luciferase. SK-MEL-5 TRPM1 promoter luciferase, 24 h. inhibition, % at 12.5 µM. hit rate 0.83% among 330,000;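 active means mean inhibition across replicates of 60% or more, whatever share of single replicates reaches that level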
KKLEB cytotox = cytotoxicity in KKLEB CF airway cells, primary screen, cytotoxicity control for CF NF-kB inhibitor project, cell-based, uHTS, fluorescence assay plates; activity change (cytotoxicity), % at 5 µM; KKLEB CF airway cells viability, ATPlite luminescence, overnight; hits give low values; cells stimulated with P. aeruginosa culture filtrate; hit rate 0.36% among 360,000;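 active means corrected activity change at or below -50% at 5 µM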
HIF-2a inh = HIF-2a reporter inhibitors, primary screen, luminescence, 786-0 RCC cells | 786-0 RCC cells HIF-2a reporter, luciferase luminescence, overnight | inhibition, % at 18.8 µM | hit rate 0.72% among 360,000 | AID 624352, 2012;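 active means inhibition of the luminescence signal of 40% or more relative to plate controls, in a single-dose primary screen at 18.75 µM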
Peg3 promoter = Peg3 promoter-driven luciferase inhibitors, primary screen, cell-based, HeLa, luciferase luminescence; HeLa PEG-Prom luciferase reporter, overnight; inhibition, % at 20 µM; hit rate 1.7% among 360,000;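 active means inhibition of at least 50% at 20 µM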
CF NFkB inh = inhibitors of PAF-induced NF-kB signaling, primary screen, cell-based, GFP fluorescence, uHTS; AID 588850, 2011; KKLEB NF-kB-GFP reporter, GFP fluorescence overnight; hit rate 0.86% among 360,000; inhibition, % at 5 µM;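 active means at least 50% inhibition at 5 µM, scaled per plate between neutral and stimulator controls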;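 further: PAF is a Pseudomonas aeruginosa culture filtrate used as stimulus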
LMP1 NFkB inh = EBV LMP1-driven NF-kappaB luciferase reporter inhibitors, primary screen, cell-based, luminescence, single point; LMP1-induced NF-kappaB luciferase reporter cells; inhibition, % at 12.5 µM; hit rate 0.69% among 350,000; in the data active means inhibition above about 41%
Numbers stand for hits; . = inactive; / = not tested or not shown.

SMILES	TRPM1 prom inh	KKLEB cytotox	HIF-2a inh	Peg3 promoter	CF NFkB inh	LMP1 NFkB inh
COc1ccc(NC(=O)N(C)[C@H]2C[C@H]3c4[nH]c5ccc(-c6ccc(OC)cc6)cc5c4CCN3C(=O)[C@H]2[C@H](C)O)cc1	/	.	.	.	.	.
Cc1cc(C)cc(OCC(=O)N/N=C/c2ccc([N+](=O)[O-])o2)c1	66	.	.	.	.	.
C/C(=N\NC(=O)c1ccccc1Cl)c1ccccn1	.	.	.	.	.	.
C/C(=N\N=C(N)N)c1cc(Cl)ccc1Cl	.	.	.	.	.	.
CCN=C1NN=C(c2cc(C)n(Cc3ccco3)c2C)CS1	80	.	67	.	.	70
CCCCCn1nnnc1C1(C)CCC(=O)N1Cc1ccco1 (stereo not drawn)	/	/	.	/	/	/
CCOc1cc(/C=C2\C(=O)ON=C2c2ccccc2)cc(Br)c1O	.	.	79	.	.	.
COc1cccc(N2CCN(C(=O)C3CCN(C(=O)Nc4ccccc4)CC3)CC2)c1	/	.	.	.	.	.
CCN(CC)CCNC(=O)c1ccc(NC(=O)c2cc(-c3ccco3)nc3ccccc23)cc1	70	.	.	61	.	.
CCOc1ccc2nc(NC(=O)CSc3nc4c(c(=O)n(C)c(=O)n4C)n3C(C)C)sc2c1	.	.	.	.	.	.
CN(Cc1ccccc1)C1=CC(=[N+]2CCCCC2)CC(C)(C)C1	77.1	.	.	.	.	43.7
Cc1ccc([C@@H]2CC(=O)[C@@H]3CN(S(=O)(=O)c4ccc(C)cc4)[C@H](c4cccc(Cl)c4)C[C@@H]3N2S(=O)(=O)c2ccc(Cl)cc2)cc1	/	.	.	.	.	.
Cc1oc2c(c1C(=O)c1ccc(Cl)cc1)C(=O)C(=O)c1ccccc1-2	.	-62	94	107	86	90
Cn1c2ccccc2c(=O)c2ccc(C#CC3(O)CCCCC3)cc21	.	.	.	70.4	.	.
N/C(=N\OC(=O)Nc1ccccc1)c1ncc([N+](=O)[O-])s1	68	.	.	.	.	.
CC(=O)c1ccc(N(C(=O)CNC(=O)c2cccs2)C(C(=O)NCC2CCCO2)c2ccccc2)cc1 (stereo not drawn)	.	.	.	93.9	.	.
C/C(=N\Nc1nc(-c2ccccn2)nc2ccccc12)c1ccc(F)cc1	.	.	.	.	.	.
Cc1cc(C=C2C(=O)c3ccccc3C2=O)c(C)n1-c1ccc(C(=O)O)cc1	.	.	.	.	.	.
CCCCN(C)CC(O)Cn1cc(/C=C/C(=O)c2ccc(C)cc2)c2ccccc21 (stereo not drawn)	.	.	.	100.2	.	.
CCCCNC(=O)C1(C)CCCCN1C(=O)c1ccc(OC)c(C(F)(F)F)c1 (stereo not drawn)	/	.	.	.	.	/
CN1CCN(c2ccc(Nc3ccnc4cc(Cl)ccc34)cc2)CC1	.	.	.	61	.	.
CCOC(=O)c1cc2c(c(-c3ccccc3)n1)[C@@H](CCO)N(S(=O)(=O)C(C)(C)C)C2	.	.	.	.	.	.
Oc1ccc(N=Nc2cccc(C(F)(F)F)c2)cc1C=Nc1ccc(N2CCOCC2)cc1	.	.	.	.	78.5	.
CC(=O)c1cc2c(cc1NC(=O)CSc1ncccn1)OCO2	/	.	.	.	.	.
CCOC(=O)C1=C(O)/C(=C/c2ccc(CNC(=O)C(=O)Nc3ccc(C)cc3)o2)N=C1C	.	.	.	.	.	77
SMILES	TRPM1 prom inh	KKLEB cytotox	HIF-2a inh	Peg3 promoter	CF NFkB inh	LMP1 NFkB inh
COc1cc(NC(=O)[C@@H]2O[C@H](CO)[C@@H](O)[C@H]2O)cc(OC)c1OC	/	.	.	.	.	/
CCCC(=O)Nc1nnc(SCC(=O)Nc2ccc(OCC)cc2)s1	/	.	.	.	.	.
O=C(CCCc1ccccc1)NCCS(=O)(=O)N1CCN(c2ccccc2)CC1	/	.	.	.	.	.
Cc1ccc(N(CC(=O)N2CCCCCC2)S(C)(=O)=O)cc1	/	.	.	.	.	.
COc1cnc(-c2cccc(C(F)(F)F)c2)c(NC(=O)c2cc3ccccc3s2)n1	/	.	.	.	.	/
O=C(CN1CCN(Cc2ccccc2)CC1)N=Nc1c(O)[nH]c2ccccc12	.	.	.	52	.	.
O=C1C=C(Nc2ccccc2O)c2ccccc2C1=O	100.3	-64.0	.	.	63.9	.
CCCCNC(=O)c1ccc(Cn2c(=S)[nH]c3c([nH]c4ccc(OC)cc43)c2=O)cc1	.	-63	.	80	60	.
